Results: the supplement of paper PMC10849652
Targets with a hit are over-represented here; the source holds about 7,900 in all. About 0.6% of all pairs of compound and target were hits. Values without a mark were called inactive.

Experiments:
Experiment in all cases: log2 fold change, soluble protein after heating vs DMSO (PISA); higher = thermal stabilisation; K562 cells, 10 uM, 30 min; active = over 0.2 and 3.5 SD of the protein, either way, in both replicates (recomputed)
IRAK-1-4 Inhibitor I = compound: C1COCCN1CCN2C3=CC=CC=C3N=C2NC(=O)C4=CC(=CC=C4)[N+](=O)[O-] [IRAK-1-4 Inhibitor I]
In short: (§1)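 Thermal stability values are relative to control samples and come from duplicates. They are expressed as log2 fold changes. For measurement, K562 cells (2×10^6 cells/mL) received 10 μM compound for 30 min, and aliquots were heated for 3 min over 48°C-58°C, pooled, and extracted at 4°C in PBS with 0.5% NP-40. Soluble protein, the supernatant after 21,000xg for 90 min, was quantified by TMTpro 16plex LC-MS/MS with equalised channel sums.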

ibrutinib = compound: C=CC(=O)N1CCC[C@@H](n2nc(-c3ccc(Oc4ccccc4)cc3)c3c(N)ncnc32)C1 [ibrutinib]
In short: as §1

[1] = compound: CC(=O)c1cnc2ccc(-c3cc(Cl)c(O)c(Cl)c3)nc2c1N[C@H]1CC[C@H](CN(C)C)CC1
In short: as §1

ralimetinib = compound: CC(C)(C)Cn1c(N)nc2ccc(-c3[nH]c(C(C)(C)C)nc3-c3ccc(F)cc3)nc21 [ralimetinib]
In short: as §1

[2] = compound: CC(C)(O)CC(=O)NCCn1ccc2ncnc(Nc3ccc(Oc4cccc(C(F)(F)F)c4)c(Cl)c3)c21
In short: as §1

[3] = compound: CC(C)C1=C2N=C(C=C(N2N=C1)NCC3=CC=CC=C3)NCCCCCCN
In short: as §1

[4] = compound: CC(C)C[C@@H](C=O)NC(=O)[C@H](CC(C)C)NC(=O)[C@H](CC(C)C)NC(=O)OCc1ccccc1
In short: as §1

pinometostat = compound: CC(C)N(C[C@H]1O[C@@H](n2cnc3c(N)ncnc32)[C@H](O)[C@@H]1O)[C@H]1C[C@@H](CCc2nc3cc(C(C)(C)C)ccc3[nH]2)C1 [pinometostat]
In short: as §1

[5] = compound: CC1=C(C(CC(=O)N1)C2=CC=C(C=C2)C(F)(F)F)C(=O)NC3=C(C=C4C(=C3)C=NN4)F
In short: as §1

[6] = compound: CC1=C(C2=C(C=C1)C(=O)C3=CC=CC=C3N2CCCN)C
In short: as §1

[7] = compound: CC1=C(C=C(C=C1)NC(=O)C2=CC(=CC=C2)C(C)(C)C#N)NC3=CC4=C(C=C3)N=CN(C4=O)C
In short: as §1

[8] = compound: CC1=C(C=C(C=C1)NC(=O)C2=CC(=CC=C2)N(C)C)NC(=O)C3=CC=C(C=C3)O
In short: as §1

[9] = compound: CC1=CC=C(C=C1)SC2=C3C=C(SC3=CN=C2)C(=O)N
In short: as §1

[10] = compound: CC1=NC(=CC=C1)C2=C(N=C(N2)C(C)(C)C)C3=CC4=NC=CN=C4C=C3
In short: as §1

Nexturastat A = compound: CCCCN(Cc1ccc(C(=O)NO)cc1)C(=O)Nc1ccccc1 [Nexturastat A]
In short: as §1

vemurafenib = compound: CCCS(=O)(=O)Nc1ccc(F)c(C(=O)c2c[nH]c3ncc(-c4ccc(Cl)cc4)cc23)c1F [vemurafenib]
In short: as §1

[11] = compound: CCCS(=O)(=O)Nc1ccc(F)c(C(=O)c2c[nH]c3ncc(Cl)cc23)c1F
In short: as §1

[12] = compound: CCCc1cc(C)[nH]c(=O)c1CNC(=O)c1cc(-c2ccnc(N3CCN(C)CC3)c2)cc2c1cnn2C(C)C
In short: as §1

givinostat = compound: CCN(CC)Cc1ccc2cc(COC(=O)Nc3ccc(C(=O)NO)cc3)ccc2c1 [givinostat]
In short: as §1

barasertib = compound: CCN(CCCOc1ccc2c(Nc3cc(CC(=O)Nc4cccc(F)c4)[nH]n3)ncnc2c1)CCOP(=O)(O)O [barasertib]
In short: as §1

Chain of UniProt Q96QU8 (Q96QU8 whole entry, looked up): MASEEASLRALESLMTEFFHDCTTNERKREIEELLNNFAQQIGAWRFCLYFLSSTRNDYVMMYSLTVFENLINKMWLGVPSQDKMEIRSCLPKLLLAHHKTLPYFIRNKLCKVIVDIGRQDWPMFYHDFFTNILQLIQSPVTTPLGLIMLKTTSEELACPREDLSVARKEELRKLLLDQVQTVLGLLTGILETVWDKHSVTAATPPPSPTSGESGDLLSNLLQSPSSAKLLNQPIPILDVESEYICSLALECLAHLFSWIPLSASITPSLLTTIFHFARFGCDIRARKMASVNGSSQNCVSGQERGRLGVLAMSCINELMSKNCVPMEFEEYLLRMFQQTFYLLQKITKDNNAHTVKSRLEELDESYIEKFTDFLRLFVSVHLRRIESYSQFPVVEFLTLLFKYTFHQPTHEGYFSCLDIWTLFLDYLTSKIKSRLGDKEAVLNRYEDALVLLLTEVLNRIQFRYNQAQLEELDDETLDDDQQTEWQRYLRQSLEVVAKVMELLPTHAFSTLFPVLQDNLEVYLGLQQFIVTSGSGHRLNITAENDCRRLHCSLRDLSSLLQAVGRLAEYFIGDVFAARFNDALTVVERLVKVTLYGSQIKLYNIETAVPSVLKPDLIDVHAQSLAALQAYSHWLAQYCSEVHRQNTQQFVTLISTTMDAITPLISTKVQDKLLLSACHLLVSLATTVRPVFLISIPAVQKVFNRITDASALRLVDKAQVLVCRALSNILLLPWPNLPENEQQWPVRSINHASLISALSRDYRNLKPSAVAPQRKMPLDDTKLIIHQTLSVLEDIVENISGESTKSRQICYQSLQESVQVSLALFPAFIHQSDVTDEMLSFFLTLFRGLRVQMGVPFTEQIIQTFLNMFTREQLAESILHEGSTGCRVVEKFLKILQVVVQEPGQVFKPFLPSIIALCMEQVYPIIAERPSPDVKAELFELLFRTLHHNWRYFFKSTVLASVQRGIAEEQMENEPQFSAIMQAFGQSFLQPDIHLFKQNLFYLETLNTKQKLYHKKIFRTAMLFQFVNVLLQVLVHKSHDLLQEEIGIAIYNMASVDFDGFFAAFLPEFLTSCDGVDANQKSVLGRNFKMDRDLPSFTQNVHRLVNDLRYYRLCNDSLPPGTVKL
Chain of UniProt Q9NQW7 (Q9NQW7 whole entry, looked up): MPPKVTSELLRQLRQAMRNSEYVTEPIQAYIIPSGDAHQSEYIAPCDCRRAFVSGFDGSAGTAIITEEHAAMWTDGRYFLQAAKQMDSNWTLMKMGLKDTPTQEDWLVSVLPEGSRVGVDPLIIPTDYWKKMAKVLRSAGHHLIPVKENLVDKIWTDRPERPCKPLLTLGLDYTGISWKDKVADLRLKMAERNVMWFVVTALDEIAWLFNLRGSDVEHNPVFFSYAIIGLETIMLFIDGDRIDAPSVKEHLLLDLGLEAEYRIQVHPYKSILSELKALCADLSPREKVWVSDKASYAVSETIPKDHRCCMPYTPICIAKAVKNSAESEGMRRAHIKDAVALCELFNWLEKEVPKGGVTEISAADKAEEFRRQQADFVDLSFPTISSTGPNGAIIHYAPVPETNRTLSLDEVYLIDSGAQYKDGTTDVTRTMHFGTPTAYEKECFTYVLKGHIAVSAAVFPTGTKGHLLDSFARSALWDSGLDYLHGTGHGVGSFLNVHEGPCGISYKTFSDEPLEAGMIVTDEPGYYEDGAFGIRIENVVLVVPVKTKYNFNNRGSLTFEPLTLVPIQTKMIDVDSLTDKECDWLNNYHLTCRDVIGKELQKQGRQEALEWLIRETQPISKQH
Chain of UniProt O95801 (O95801 whole entry, looked up): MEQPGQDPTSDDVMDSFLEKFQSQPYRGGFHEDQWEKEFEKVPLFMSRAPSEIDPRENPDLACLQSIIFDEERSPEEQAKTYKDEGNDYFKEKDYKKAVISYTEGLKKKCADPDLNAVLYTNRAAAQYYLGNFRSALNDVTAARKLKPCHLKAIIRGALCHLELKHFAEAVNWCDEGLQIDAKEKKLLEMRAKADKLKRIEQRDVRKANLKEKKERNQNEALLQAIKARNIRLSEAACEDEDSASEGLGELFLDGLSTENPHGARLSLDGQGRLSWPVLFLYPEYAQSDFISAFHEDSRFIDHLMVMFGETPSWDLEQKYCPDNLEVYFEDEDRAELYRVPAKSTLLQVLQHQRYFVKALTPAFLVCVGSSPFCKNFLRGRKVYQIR
Chain of UniProt A3KMH1 (A3KMH1 whole entry, looked up): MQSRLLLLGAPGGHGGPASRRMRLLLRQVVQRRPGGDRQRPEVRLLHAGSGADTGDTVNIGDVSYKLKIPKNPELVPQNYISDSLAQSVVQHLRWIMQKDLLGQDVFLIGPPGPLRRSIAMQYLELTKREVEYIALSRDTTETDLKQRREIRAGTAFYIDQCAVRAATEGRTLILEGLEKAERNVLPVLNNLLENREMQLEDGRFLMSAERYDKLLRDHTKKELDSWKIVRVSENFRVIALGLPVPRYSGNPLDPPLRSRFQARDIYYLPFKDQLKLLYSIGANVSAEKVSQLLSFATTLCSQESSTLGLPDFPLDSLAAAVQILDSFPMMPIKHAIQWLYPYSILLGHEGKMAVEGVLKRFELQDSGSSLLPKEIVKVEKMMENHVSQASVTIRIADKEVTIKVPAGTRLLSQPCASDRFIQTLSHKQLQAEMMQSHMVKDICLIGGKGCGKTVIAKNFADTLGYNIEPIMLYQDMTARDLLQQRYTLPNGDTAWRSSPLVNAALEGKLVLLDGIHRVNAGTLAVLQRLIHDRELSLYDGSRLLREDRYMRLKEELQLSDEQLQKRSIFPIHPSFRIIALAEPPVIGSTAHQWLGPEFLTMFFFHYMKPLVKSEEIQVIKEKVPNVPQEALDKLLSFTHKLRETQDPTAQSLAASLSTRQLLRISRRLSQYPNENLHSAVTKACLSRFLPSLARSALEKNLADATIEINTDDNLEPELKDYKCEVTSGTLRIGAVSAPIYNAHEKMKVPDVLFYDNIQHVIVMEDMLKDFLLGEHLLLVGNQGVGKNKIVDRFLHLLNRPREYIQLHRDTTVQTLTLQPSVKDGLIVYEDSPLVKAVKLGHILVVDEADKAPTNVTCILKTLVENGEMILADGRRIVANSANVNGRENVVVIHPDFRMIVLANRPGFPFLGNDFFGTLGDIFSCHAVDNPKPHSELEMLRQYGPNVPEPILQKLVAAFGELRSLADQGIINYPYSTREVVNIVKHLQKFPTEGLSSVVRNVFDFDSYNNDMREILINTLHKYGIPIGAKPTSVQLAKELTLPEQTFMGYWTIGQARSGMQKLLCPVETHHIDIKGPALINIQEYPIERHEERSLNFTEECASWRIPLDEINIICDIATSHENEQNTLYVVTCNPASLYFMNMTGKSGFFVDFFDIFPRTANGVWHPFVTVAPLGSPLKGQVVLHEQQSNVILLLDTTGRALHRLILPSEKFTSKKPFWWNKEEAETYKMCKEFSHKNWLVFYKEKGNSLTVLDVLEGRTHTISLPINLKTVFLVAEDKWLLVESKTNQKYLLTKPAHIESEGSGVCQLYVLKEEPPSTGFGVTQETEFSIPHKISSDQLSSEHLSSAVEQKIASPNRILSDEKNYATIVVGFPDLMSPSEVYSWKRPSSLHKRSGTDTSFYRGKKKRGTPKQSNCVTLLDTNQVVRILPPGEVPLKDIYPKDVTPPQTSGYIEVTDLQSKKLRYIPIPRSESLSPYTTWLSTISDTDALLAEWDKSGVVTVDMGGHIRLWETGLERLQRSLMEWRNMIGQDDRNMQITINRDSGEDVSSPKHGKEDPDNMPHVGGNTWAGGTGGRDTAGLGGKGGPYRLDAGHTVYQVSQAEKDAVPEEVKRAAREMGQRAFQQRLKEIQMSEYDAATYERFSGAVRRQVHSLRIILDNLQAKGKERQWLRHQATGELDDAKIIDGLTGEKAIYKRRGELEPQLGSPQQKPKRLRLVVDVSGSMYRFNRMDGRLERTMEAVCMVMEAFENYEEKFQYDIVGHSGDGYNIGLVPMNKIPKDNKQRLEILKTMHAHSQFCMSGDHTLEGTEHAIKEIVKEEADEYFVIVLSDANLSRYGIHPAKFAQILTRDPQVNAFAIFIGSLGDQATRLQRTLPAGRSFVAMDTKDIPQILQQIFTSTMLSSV
Chain of UniProt Q9Y3C0 (Q9Y3C0 whole entry, looked up): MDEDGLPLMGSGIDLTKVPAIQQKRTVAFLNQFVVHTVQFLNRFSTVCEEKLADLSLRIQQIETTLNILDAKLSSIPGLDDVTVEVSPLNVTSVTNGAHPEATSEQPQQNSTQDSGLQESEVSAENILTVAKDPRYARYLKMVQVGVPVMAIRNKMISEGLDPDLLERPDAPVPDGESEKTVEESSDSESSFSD
Chain of UniProt O75554 (O75554 whole entry, looked up): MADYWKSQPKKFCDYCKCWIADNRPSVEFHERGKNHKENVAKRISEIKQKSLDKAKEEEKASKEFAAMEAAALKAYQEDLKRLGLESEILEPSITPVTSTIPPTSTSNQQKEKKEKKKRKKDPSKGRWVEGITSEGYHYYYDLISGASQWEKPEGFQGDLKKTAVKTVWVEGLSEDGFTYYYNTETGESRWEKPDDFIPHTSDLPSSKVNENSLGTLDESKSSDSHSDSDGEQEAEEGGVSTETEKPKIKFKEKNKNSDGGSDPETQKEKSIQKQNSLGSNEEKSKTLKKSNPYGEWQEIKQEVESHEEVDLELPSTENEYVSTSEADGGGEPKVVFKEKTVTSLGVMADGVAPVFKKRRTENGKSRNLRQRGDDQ
Chain of UniProt Q9BUB7 (Q9BUB7 whole entry, looked up): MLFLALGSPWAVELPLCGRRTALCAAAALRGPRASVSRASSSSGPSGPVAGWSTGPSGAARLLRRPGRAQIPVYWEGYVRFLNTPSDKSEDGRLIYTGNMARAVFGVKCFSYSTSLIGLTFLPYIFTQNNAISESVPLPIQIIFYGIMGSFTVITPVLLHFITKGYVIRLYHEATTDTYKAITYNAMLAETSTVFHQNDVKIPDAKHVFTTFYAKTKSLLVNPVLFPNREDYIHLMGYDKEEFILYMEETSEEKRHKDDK

Row | Target | log2 fold change (IRAK-1-4 Inhibitor I) | log2 fold change (ibrutinib) | log2 fold change [1] | log2 fold change (ralimetinib) | log2 fold change [2] | log2 fold change [3] | log2 fold change [4] | log2 fold change (pinometostat) | log2 fold change [5] | log2 fold change [6] | log2 fold change [7] | log2 fold change [8] | log2 fold change [9] | log2 fold change [10] | log2 fold change (Nexturastat A) | log2 fold change (vemurafenib) | log2 fold change [11] | log2 fold change [12] | log2 fold change (givinostat) | log2 fold change (barasertib)
1 | UBA6 | -0.038 | -0.01 | -0.009 | -0.002 | -0.012 | -0.044 | -0.025 | 0.004 | -0.044 | 0.106 | 0.086 | -0.044 | 0.032 | 0.02 | -0.027 | 0.057 | 0.086 | 0.036 | 0.015 | 0.07
2 | VRK2 (UniProt Q86Y07) | 0.004 | 0.003 | 0.32 (active) | 0.21 | -0.088 | 0.027 | 0.074 | 0.075 | -0.03 | 0.109 | -0.072 | -0.05 | 0.01 | 0.015 | 0.04 | 0.006 | 0.044 | 0.025 | 0.03 | 0.01
3 | TTC4 (UniProt O95801) | -0.058 | -0.031 | -0.052 | 0.168 | -0.072 | -0.119 | 0.024 | -0.015 | -0.001 | 0 | 0.051 | -0.066 | 0.032 | 0.046 | 0.052 | 0.059 | 0.106 | 0.013 | -0.015 | 0.072
4 | XRCC6 (UniProt P12956) | -0.046 | -0.057 | -0.12 | -0.004 | -0.124 | -0.195 | 0.074 | -0.01 | -0.001 | -0.008 | 0.046 | -0.051 | 0.022 | 0.033 | -0.023 | 0.059 | 0.138 | 0.025 | 0.116 | 0.086
5 | TMEM263 (UniProt Q8WUH6) | 0.083 | 0 | 0.026 | -0.092 | -0.303 | -1.03 (active) | 0.029 | 0.001 | 0.092 | 0.037 | -0.009 | -0.015 | 0.117 | 0.059 | -0.02 | -0.051 | 0.128 | -0.138 | -0.015 | 0.054
6 | WEE1 (UniProt P30291) | 0.025 | 0.013 | -1.1 (active) | 0.037 | -0.034 | -0.019 | 0.296 | 0.066 | 0.05 | 0.263 | -0.037 | 0.02 | -0.304 | -0.046 | 0.322 | 0 | 0 | -0.137 | 0.037 | -0.005
7 | USP14 (UniProt P54578) | -0.013 | -0.045 | -0.004 | 0.021 | -0.028 | -0.068 | 0.044 | -0.031 | 0 | 0.014 | 0.023 | -0.018 | 0.01 | 0.034 | -0.069 | 0.021 | 0.093 | 0.012 | -0.006 | 0.032
8 | VWA8 (UniProt A3KMH1) | 0.022 | -0.015 | -0.041 | 0.016 | -0.115 | -0.149 | -0.032 | -0.004 | 0.009 | 0.021 | -0.07 | 0.042 | 0.023 | 0.019 | -0.059 | 0.034 | 0.011 | 0.032 | 0.025 | 0.022
9 | TOE1 (UniProt Q96GM8) | -0.15 | -0.031 | 0.089 | 0.012 | 0.005 | 0.042 | 0.09 | 0.077 | -0.067 | -0.228 | 0.099 | 0.056 | -0.012 | -0.109 | 0.078 | -0.016 | 0.048 | 0.059 | -0.055 | -0.063
10 | XPNPEP1 isoform 3 (UniProt Q9NQW7) | 0.07 | -0.002 | -0.011 | -0.03 | -0.016 | -0.135 | -0.073 | -0.006 | -0.014 | 0.045 | 0.014 | -0.024 | 0.023 | 0.036 | -0.014 | 0 | 0.021 | -0.01 | 0.042 | 0.016
11 | WASHC3 (UniProt Q9Y3C0) | 0.096 | 0.015 | 0.023 | -0.033 | 0.024 | -0.166 | -0.041 | -0.074 | 0.059 | 0.032 | 0.011 | 0.015 | 0.049 | -0.008 | -0.051 | 0.005 | -0.006 | -0.08 | 0.004 | 0.017
12 | USO1 isoform 2 (UniProt O60763) | 0.05 | -0.025 | 0.066 | 0.004 | -0.061 | -0.108 | -0.01 | 0.008 | -0.011 | -0.005 | 0.009 | -0.013 | 0.02 | 0.038 | -0.029 | 0.063 | 0.062 | -0.018 | 0 | 0.031
13 | WBP4 (UniProt O75554) | 0.082 | -0.001 | 0.033 | -0.057 | -0.001 | 0.098 | 0.041 | -0.06 | -0.003 | 0.02 | 0.105 | 0.044 | 0.057 | -0.036 | -0.047 | 0.022 | 0.011 | 0 | -0.043 | -0.022
14 | TMEM70 (UniProt Q9BUB7) | 0.07 | 0.068 | -0.034 | -0.044 | -0.095 | 0.13 | 0.028 | 0.019 | -0.034 | 0.086 | 0.006 | 0.051 | 0.051 | 0.005 | -0.012 | -0.011 | 0.029 | -0.053 | -0.164 | 0.047
15 | WDR62 isoform 4 (UniProt O43379) | 0.085 | -0.069 | -0.579 (active) | 0.003 | -0.003 | -0.085 | 0.042 | 0.062 | 0.063 | -0.176 | -0.123 | -0.015 | -0.055 | -0.033 | 0.029 | 0.008 | 0.053 | -0.014 | 0.022 | 0.032
16 | XPO6 (UniProt Q96QU8) | -0.131 | 0.246 | -0.038 | 0.083 | 0.434 (active) | -0.189 | -0.023 | 0.646 (active) | -0.08 | 0.067 | 0.008 | -0.221 | 0.041 | -0.369 | 0.767 (active) | 0.082 | 0.13 | 0.028 | 0.068 | -0.003
